Test [1] is described as follows: yeast TOR pathway RPL19A-GFP modulators, primary screen, cell-based, S. cerevisiae, multiplex flow cytometry (AID 1862; in the data active = percent of DMSO control GFP below about 86%;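 note: lower values mimic rapamycin by blocking the RPL19A rise seen in DMSO cells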). Particulars: S. cerevisiae RPL19A-GFP strain, flow cytometry fluorescence, 3 h; at 10 µM; stronger effect = lower value. Background: Flow cytometry measures light scatter and fluorescence of single cells or particles in a stream.
Test [2] in a line: modulators of MEP2-GFP levels in yeast, primary screen, S. cerevisiae, multiplex flow cytometry (AID 1867;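 active = GFP response, as percent of the DMSO control, above the screen-wide mean plus 3 SD, about 139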;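 note: median GFP channel fluorescence of barcode-gated MEP2-GFP cells measured by flow cytometry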). Particulars: S. cerevisiae MEP2-GFP strain, 3 h, at 10 µM, stronger effect = higher value, 100% means same as DMSO wells.
Test [3] is described as follows: modulators of CIT2-GFP expression in yeast, primary screen, S. cerevisiae, GFP fusion, multiplex flow cytometry (AID 1870;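 active = percent response above a set limit, the screen-wide mean plus 3 SD, cut at about 130% in these data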;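 note: barcoded CIT2-GFP strain pooled with four other GFP strains with rapamycin as positive control; median GFP fluorescence per well over plate mean of DMSO wells so 100% = DMSO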). As to conditions: 3 h, at 10 µM, stronger effect = higher value.
The nature of test [4]: modulators of LAP4-GFP expression in yeast, primary screen, S. cerevisiae, multiplex flow cytometry (AID 1873;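 active = GFP signal, as percent of the solvent control, above the screen mean plus 3 SD, about 149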). As to conditions: 3 h, at 10 µM, stronger effect = higher value.
Test [5] in a line: modulators of AGP1-GFP expression in yeast TOR pathway, primary screen, cell-based, multiplex flow cytometry, S. cerevisiae (AID 1887;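 active = GFP signal above the screen-wide mean plus 3 SD, that is over about 124.5% of the solvent control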;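 note: AGP1-GFP fusion strain of S. cerevisiae within a five-strain barcoded multiplex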). Particulars: 3 h, at 10 µM, stronger effect = higher value.
A short description of test [6]: inhibitors of CD8+ T cell-vesicle binding, pilot screen, LFA-1/ICAM-1 modulator project, MLPCN validation set, flow cytometry (AID 2523;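 active = response below a set limit, under 55% cells CD8-positive and vesicle-bound, and CD8 cells' 90th-percentile brightness under 279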;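 for vesicle binding response: mean PE anti-B7-1 fluorescence of CD8+ cells relative to row control; 100% = QL9-loaded vesicles with DMSO vehicle in the same plate row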). As to conditions: 2C mouse CD8+ T cells, at 7 µM, stronger effect = lower value; double positive events: measured here: CD8+/vesicle+ event percentage.
Test [7] has as its target Integrin beta-1 (Homo sapiens) + Integrin alpha-4 (Homo sapiens) (UniProt P13612+P05556). In words: inhibition of HUTS-21 binding to VLA-4, pilot screen, VLA-4 allosteric modulator project, U937 cells, HUTS-21 mAb, flow cytometry, validation set (AID 2674;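 active = inhibition above 50%, about 3 SD of the validation set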;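 note: antibody binding induced by the VLA-4 ligand LDV present at three times its Kd; 0% = LDV ligand with antibody and no compound and 100% = antibody without LDV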). As to conditions: HUTS-21 LIBS mAb binding, at 6.7 µM, stronger effect = higher value, binding induced by LDV ligand.
Test [8] can be described thus: superoxide lowering in aged yeast cells, pilot screen, validation compound set (AID 2706;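 active = superoxide response below 65% of plate, a cut near 3 SD across the whole screen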;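 note: yeast exposed to compound for one week at 30 degrees C before staining; 100% = mean of all compound wells on the same plate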). Particulars: S. cerevisiae aging, superoxide DHE fluorescence; at 10 µM; stronger effect = lower value.
The target in test [9] is Beta-adrenergic receptor kinase 1 (Homo sapiens) (UniProt P25098). As to the kind of experiment: GRK2 binders displacing RNA aptamer, biochemical, validation, human GRK2, bead flow cytometry (AID 488806;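 active = aptamer binding inhibition above 30%, about 3 SD of noise from non-fluorescent compounds; inactive = inhibition at or below 30%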). Particulars: bead-bound GRK2, FAM-aptamer displacement, at 10 µM, stronger effect = higher value.
Beta-adrenergic receptor kinase 1 (Homo sapiens), sequence (P25098 whole entry, looked up): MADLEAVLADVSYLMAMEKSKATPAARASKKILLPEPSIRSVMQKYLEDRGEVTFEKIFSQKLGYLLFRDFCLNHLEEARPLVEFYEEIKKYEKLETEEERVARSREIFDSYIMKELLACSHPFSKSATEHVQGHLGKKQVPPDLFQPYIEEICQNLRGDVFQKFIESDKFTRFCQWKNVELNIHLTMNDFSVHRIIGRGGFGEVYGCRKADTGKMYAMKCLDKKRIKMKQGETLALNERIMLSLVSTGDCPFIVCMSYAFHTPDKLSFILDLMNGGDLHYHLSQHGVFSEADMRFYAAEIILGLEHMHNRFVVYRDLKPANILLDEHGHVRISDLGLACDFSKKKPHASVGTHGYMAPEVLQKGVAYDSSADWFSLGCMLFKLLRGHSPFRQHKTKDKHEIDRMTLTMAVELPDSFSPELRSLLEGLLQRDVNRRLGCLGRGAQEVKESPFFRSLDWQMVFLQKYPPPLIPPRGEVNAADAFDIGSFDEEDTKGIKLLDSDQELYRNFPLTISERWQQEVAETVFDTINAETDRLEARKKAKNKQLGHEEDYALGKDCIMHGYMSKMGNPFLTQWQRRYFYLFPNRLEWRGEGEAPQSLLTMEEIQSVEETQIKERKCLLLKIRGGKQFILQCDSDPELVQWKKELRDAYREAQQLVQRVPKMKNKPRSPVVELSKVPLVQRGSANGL
The target of test [10] is Beta-2 adrenergic receptor (Homo sapiens) (UniProt P07550). In words: beta2AR agonists driving receptor internalization, pilot screen, cell-based, FAP fluorogen, flow cytometry, validation set (AID 504459;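 active = percent response above 42, roughly 3 SD of non-fluorescent test compounds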;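 note: agonist-driven loss of surface beta2AR via internalization measured by FAP dye flow cytometry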). As to conditions: Am2.2-beta2AR cells, FAP surface receptor flow cytometry; at 10 µM; stronger effect = higher value.
Beta-2 adrenergic receptor (Homo sapiens), sequence (P07550 whole entry, looked up): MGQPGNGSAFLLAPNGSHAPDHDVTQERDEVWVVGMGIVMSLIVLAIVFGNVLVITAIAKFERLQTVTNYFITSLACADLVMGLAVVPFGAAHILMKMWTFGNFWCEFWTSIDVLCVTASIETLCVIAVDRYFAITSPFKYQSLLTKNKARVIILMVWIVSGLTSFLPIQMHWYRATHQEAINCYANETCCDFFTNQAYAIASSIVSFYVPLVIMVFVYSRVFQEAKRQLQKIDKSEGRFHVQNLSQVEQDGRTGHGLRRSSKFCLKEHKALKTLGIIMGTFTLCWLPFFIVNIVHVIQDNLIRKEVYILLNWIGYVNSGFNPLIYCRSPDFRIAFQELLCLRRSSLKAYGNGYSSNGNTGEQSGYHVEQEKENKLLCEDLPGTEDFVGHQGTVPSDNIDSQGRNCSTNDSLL
Test [11] concerns the target AP-2 complex subunit beta (Homo sapiens) (UniProt P63010). In words: inhibitors of arrestin peptide binding to AP2, pilot screen, biochemical, validation set, GST-AP2 beads, flow cytometry (AID 504541).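 Note: AP2 carries R879A mutation and is captured from E. coli lysate; bead-bound FITC arrestin peptide fluorescence measuring arrestin peptide binding to AP2; 0% = DMSO wells and 100% = excess unlabeled arrestin peptide control.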 As to conditions: FITC arrestin peptide, at 10 µM, stronger effect = higher value, AP2 beta2 appendage fragment, R879A mutant.
Test [12] in a line: yeast V-ATPase proton transport modulators, S. cerevisiae, pHLuorin, HTS validation (AID 504600; in the data active = response above about 15%;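 note: plate controls were DMSO for no effect and reference compound for full effect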). As to conditions: S. cerevisiae pHLuorin cytosolic pH, at 10 µM, stronger effect = higher value.
For test [13], the system named is anti-desmoglein-3 scFv antibody binding to human DSG3. As to the kind of experiment: inhibitors of anti-DSG3 scFv binding to DSG3, pilot screen, biochemical, validation compound set, bead-based, flow cytometry (AID 588368;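 active = binding below the plate cutoff, the plate median minus 3 SD, with a reading above zero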;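 note: signal is the median channel fluorescence of bead-bound GFP antibody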). As to conditions: Protein G beads, DSG3-Fc, scFv-GFP binding, at 10 µM, stronger effect = lower value.
Test [14] can be described thus: inhibitors of fungal efflux pumps CDR1, CDR2, MDR1, pilot screen, validation compound set, multiplex, phenotypic (AID 588506;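 active = efflux inhibition above 0.42, the validation set average plus 4 SD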;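 note: Nile Red retained in cells so higher fluorescence means more efflux inhibition; 0 = negative control wells and 1 = enniatin B 25 µM full block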). Particulars: S. cerevisiae pump-expressing triplex, Nile Red efflux flow cytometry; at 10 µM; stronger effect = higher value; the pumps come from Candida albicans.
For test [15], the target named is ATP-binding cassette sub-family B member 6 (Homo sapiens) (UniProt Q9NP58). In words: ABCB6 transporter inhibitors, pilot screen, K562-ABCB6 cells, flow cytometry, validation set (AID 588550;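 active = inhibition above the screen-wide mean plus 3 SD, about 51%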;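 note: 0% = DMSO wells and 100% = benzethonium chloride 70 µM positive control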). Particulars: K562-ABCB6 porphyrin accumulation, 1 h, at 10 µM, stronger effect = higher value.
ATP-binding cassette sub-family B member 6 (Homo sapiens), sequence (Q9NP58 whole entry, looked up): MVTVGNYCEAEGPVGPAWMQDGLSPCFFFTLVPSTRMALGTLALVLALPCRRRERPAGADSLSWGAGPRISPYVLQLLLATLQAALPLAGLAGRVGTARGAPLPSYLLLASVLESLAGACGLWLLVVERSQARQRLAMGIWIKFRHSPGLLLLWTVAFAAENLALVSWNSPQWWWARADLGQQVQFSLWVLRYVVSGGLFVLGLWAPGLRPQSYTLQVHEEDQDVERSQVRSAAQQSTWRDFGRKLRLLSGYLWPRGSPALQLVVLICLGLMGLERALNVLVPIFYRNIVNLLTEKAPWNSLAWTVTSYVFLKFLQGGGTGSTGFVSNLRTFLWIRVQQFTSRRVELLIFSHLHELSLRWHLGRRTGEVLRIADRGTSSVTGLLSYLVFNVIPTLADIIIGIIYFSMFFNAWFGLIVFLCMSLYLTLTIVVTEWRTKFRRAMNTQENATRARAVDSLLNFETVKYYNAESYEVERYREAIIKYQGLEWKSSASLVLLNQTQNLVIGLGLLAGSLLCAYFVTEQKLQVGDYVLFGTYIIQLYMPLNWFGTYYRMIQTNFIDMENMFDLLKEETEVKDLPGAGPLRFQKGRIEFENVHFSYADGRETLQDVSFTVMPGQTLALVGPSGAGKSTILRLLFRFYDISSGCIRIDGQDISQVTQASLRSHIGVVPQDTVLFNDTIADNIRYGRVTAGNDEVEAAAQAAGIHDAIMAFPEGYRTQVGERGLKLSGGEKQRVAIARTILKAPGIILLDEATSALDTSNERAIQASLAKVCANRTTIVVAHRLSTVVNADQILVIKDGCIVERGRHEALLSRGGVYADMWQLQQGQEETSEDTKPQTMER
A short description of test [16]: promoters of myeloid differentiation in arrested cells, primary screen, cell-based, GFP/MAC1 double positive, flow cytometry, validation set (AID 588685;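 active = differentiation response of at least 50%, scaled between solvent and reference control, from cells with both markers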;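 note: compound exposure lasts four days before antibody staining and flow analysis; 0% = DMSO wells and 100% = 5 µM fulvestrant positive control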). Particulars: ER-HoxA9 marrow cells, stronger effect = higher value, normalized: vehicle 0, fulvestrant 100.

Records with an inconclusive call do not appear. Active and inactive are the calls of the source.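 Rule for the calls, unless noted: active = inhibition above 54%, about 3 SD of non-fluorescent compounds; inactive = the rest.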

Integrin beta-1 (Homo sapiens) + Integrin alpha-4 (Homo sapiens), sequence (P05556 whole entry, looked up): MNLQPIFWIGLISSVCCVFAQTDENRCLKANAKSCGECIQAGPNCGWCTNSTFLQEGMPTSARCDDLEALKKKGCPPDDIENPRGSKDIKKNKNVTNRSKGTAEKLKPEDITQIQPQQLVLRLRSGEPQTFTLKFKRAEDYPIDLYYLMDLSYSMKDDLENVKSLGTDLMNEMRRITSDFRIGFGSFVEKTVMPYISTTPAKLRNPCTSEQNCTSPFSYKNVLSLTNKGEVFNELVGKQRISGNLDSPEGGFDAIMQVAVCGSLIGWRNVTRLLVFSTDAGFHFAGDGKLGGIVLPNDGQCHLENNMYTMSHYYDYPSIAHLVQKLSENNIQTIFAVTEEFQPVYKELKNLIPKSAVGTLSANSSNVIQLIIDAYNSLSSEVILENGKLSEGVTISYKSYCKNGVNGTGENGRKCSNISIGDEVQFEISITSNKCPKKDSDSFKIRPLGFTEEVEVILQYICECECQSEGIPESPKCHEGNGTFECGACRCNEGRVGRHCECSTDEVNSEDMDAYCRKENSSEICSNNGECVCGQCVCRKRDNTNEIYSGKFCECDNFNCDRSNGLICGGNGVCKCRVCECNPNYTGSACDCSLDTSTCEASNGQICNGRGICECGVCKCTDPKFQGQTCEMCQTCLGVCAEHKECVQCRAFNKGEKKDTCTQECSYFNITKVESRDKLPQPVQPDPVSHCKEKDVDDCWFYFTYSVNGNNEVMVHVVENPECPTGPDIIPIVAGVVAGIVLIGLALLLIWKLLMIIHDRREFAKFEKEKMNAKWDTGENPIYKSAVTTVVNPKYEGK
Integrin beta-1 (Homo sapiens) + Integrin alpha-4 (Homo sapiens), sequence (P13612 whole entry, looked up): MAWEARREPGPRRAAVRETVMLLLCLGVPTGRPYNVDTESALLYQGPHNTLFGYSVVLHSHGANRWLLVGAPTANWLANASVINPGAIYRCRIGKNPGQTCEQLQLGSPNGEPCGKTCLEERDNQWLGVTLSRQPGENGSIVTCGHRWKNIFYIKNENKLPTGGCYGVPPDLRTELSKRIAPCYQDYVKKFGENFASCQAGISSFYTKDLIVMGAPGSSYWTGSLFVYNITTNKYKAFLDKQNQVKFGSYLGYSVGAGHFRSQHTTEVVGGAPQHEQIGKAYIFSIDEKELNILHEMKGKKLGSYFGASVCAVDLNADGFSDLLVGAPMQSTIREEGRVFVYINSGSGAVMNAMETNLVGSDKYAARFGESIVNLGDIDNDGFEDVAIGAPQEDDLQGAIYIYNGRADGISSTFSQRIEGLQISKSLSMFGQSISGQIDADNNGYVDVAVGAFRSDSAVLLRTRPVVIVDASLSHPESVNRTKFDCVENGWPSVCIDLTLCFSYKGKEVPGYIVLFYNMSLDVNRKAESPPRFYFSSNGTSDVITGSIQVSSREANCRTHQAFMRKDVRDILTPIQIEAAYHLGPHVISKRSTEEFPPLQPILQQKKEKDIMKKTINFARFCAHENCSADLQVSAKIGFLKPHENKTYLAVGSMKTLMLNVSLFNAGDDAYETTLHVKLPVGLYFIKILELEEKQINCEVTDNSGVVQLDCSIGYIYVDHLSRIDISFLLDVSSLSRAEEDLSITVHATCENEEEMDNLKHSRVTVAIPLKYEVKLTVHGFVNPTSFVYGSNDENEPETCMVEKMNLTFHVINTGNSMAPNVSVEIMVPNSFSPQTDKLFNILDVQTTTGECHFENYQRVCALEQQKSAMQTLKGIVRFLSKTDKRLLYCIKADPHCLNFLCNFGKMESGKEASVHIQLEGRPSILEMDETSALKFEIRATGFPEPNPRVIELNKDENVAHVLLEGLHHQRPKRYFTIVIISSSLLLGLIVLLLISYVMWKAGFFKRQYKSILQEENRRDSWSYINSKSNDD
AP-2 complex subunit beta (Homo sapiens), sequence (P63010 whole entry, looked up, the tested form may be a part, one chain of several): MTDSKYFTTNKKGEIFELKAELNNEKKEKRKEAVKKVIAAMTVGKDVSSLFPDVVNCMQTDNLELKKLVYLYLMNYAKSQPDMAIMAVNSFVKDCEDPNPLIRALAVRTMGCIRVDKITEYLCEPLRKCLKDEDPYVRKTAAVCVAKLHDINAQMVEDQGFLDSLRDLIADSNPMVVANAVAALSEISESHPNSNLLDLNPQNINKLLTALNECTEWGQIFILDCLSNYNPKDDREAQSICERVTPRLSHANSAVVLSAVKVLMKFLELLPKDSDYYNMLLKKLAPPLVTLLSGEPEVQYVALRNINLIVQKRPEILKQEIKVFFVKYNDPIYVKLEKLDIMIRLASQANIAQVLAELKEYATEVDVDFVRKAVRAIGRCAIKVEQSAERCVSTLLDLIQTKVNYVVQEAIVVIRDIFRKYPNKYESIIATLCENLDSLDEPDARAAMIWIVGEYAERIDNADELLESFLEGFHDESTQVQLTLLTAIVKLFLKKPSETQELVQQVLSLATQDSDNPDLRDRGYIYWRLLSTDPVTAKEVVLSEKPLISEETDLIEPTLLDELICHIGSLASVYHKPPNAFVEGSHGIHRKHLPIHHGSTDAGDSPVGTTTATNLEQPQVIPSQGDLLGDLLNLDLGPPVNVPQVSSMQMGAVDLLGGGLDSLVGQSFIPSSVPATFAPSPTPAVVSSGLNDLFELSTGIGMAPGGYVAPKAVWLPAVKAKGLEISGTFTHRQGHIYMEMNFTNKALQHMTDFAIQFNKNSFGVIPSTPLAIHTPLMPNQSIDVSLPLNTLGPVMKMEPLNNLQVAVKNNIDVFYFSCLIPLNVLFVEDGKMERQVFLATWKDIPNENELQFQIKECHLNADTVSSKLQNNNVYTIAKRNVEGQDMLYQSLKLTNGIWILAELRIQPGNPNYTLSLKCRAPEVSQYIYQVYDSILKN

Turning to `O=C(CS(=O)(=O)Cc1ccccc1)NCc1ccc2c(c1)OCO2`, the percent of DMSO control GFP in [1] is 88% (inactive). Moreover, the GFP response vs DMSO in [2] is 123% (inactive); in test [4], 81.4% (inactive). Besides, the percent response of DMSO control in test [3] was 88.6% (inactive). Also, the GFP response, % of DMSO in test [5] was 95.2% (inactive). Moreover, in test [6], the double positive events came out at 63.3%. In addition, the vesicle binding response in [6] was 123% (inactive). In addition, the values for the inhibition in test [7], in [11] and in [15] were -3.24% (inactive), -1.72% (inactive) and -87% (inactive), respectively. Also, the superoxide response (% of plate) in test [8] was 92% (inactive). In addition, the aptamer binding inhibition in test [9] is 1% (inactive). Moreover, the response in test [10] was -3.4% (inactive); in test [12], -0.1% (inactive). For the same compound, in test [13], the binding (% of control) was 104% (inactive). In addition, in test [14], the efflux inhibition (fraction of control) is -0.24 (inactive). Besides, the differentiation response in test [16] is 5.73% (inactive).

For the compound `CCc1cccc2c3c([nH]c12)C(CC)(CC(=O)O)OCC3` (stereo not drawn), in test [1], the percent of DMSO control GFP is 103% (inactive). Moreover, the figures for the GFP response vs DMSO in [2] and in test [4] were 106% (inactive) and 93.3% (inactive), respectively. In addition, the percent response of DMSO control in test [3] was 100% (inactive). In addition, the GFP response, % of DMSO in [5] was 100% (inactive). Moreover, in test [6], the double positive events worked out at 61.9%. Also, the vesicle binding response in test [6] is 36.2% (inactive). Besides, the inhibition was -4.6% (inactive) in [7], -11.4% (inactive) in [11] and -5% (inactive) in [15]. Moreover, in test [8], the superoxide response (% of plate) was 107% (inactive). In test [9], the aptamer binding inhibition was 1% (inactive). Besides, the response was -0.16% (inactive) in test [10] and 1.09% (inactive) in test [12]. Besides, in [13], the binding (% of control) is 86.9% (inactive). Moreover, the efflux inhibition (fraction of control) in test [14] was -0.26 (inactive). In test [16], the differentiation response is 3.18% (inactive).

Consider `C#C[C@]1(O)CC[C@H]2[C@@H]3CCc4cc(OC)ccc4[C@H]3CC[C@@]21C`, for which the percent of DMSO control GFP in test [1] is 103% (inactive). Also, the values for the GFP response vs DMSO in test [2] and in test [4] were 104% (inactive) and 126% (inactive), respectively. In addition, in [3], the percent response of DMSO control is 102% (inactive). The GFP response, % of DMSO in test [5] is 115% (inactive). In test [6], this compound came in with a double positive events of 63.7%. Besides, in [6], the vesicle binding response was 229% (inactive). Also, the inhibition in [7] was 3.14% (inactive); in test [11], 31.4% (inactive); in [15], 5% (inactive). In addition, the superoxide response (% of plate) in test [8] is 115% (inactive). Also, the aptamer binding inhibition in test [9] was -1% (inactive). In addition, the figures for the response in test [10] and in [12] were -13.2% (inactive) and 0.87% (inactive), respectively. Also, the binding (% of control) in test [13] was 108% (inactive). Also, in [14], the efflux inhibition (fraction of control) is -0.04 (inactive). Besides, the differentiation response in test [16] is -2.03% (inactive).

For the compound `COc1ccc(C(=O)NCCC2=CCCCC2)cc1[N+](=O)[O-]`, the percent of DMSO control GFP in test [1] is 107% (inactive). In addition, the GFP response vs DMSO in test [2] is 104% (inactive); in [4], 114% (inactive). In test [3], the percent response of DMSO control was 106% (inactive). In addition, in test [5], the GFP response, % of DMSO is 106% (inactive). The double positive events in [6] is 62.5%. In addition, the vesicle binding response in [6] is 194% (inactive). The inhibition in test [7] was 12.3% (inactive); in [11] it was 15.5% (inactive); in test [15] it was 5% (inactive). In test [8], the superoxide response (% of plate) was 99.5% (inactive). In addition, in test [9], the aptamer binding inhibition is 1% (inactive). Also, the response in test [10] was -5.02% (inactive); in test [12], -2.15% (inactive). Further, the binding (% of control) in test [13] was 97.5% (inactive). Moreover, in test [14], the efflux inhibition (fraction of control) was 1.08 (active). For the same compound, the differentiation response in test [16] is -3.11% (inactive).

Broadly, the inhibition is the relative decrease from the control value, in per cent.

The values above are taken from PubChem BioAssay.
